Data on 19 compounds can be found in PubChem BioAssay (Tox21).

Each structure is given as a SMILES string. “And” between values parts separate entries of the source, which are not always exact repeats. Equal entries are not always repeated. Records with an inconclusive call do not appear. The source made the active and inactive calls. Unless noted, calls come from the whole dose curve; as a rule, active = well fitted curve in the direction sought with a large enough effect in the repeat runs; inconclusive = weak or mixed curves; inactive = no such curve, though single readings can be large; an effect the other way counts as inactive or inconclusive.

Assay [1] can be described thus: qHTS assay for small molecule agonists of the p53 signaling pathway (AID 651631; calls by dose curve; note: nearly all actives have a fitted effect of over 15% in size; note: potency is the fitted concentration of half-maximal effect). A digest of the protocol:
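Agonist mode screen using a stably integrated beta-lactamase gene under p53 response elements in HCT-116 cells. Compound exposure lasts 16 h at 37 °C; fluorescence intensity is measured following 2 h FRET substrate loading.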

A short description of assay [2]: qHTS assay for small molecules that induce genotoxicity in human embryonic kidney cells expressing luciferase-tagged ATAD5 (AID 651632). Note: nearly all actives have a fitted effect of over 15% in size. Note: potency is the fitted concentration of half-maximal effect. The method, boiled down: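 Quantitative HTS in HEK293T expressing luciferase-tagged ATAD5, whose levels rise upon DNA damage. Exposure ran 16 hr at 37C and 5% CO2, with luminescence read 30 min after Amplite addition at room temperature.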
(In general: qHTS replaces the single test concentration by a dilution series.)

A short description of assay [3]: qHTS assay for small molecule agonists of the p53 signaling pathway - cell viability (AID 651633; calls by dose curve; note: nearly all actives have a fitted effect of over 30% in size; note: potency is the fitted concentration of half-maximal effect). A digest of the protocol: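 Viability counter-read: CellTiter-Glo luminescence (30 min, room temperature) in the same p53RE-bla plates. These plates had been exposed to compounds for 16 h at 37 C.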
Assay [4] is described as follows: qHTS assay for small molecules that induce genotoxicity in human embryonic kidney cells expressing luciferase-tagged ATAD5 - cell viability (AID 651634; calls by dose curve; note: nearly all actives have a fitted effect of over 25% in size). The method, boiled down: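 After 15.5 hr incubation with compound at 37C, 5% CO2, HEK293T ATAD5-luciferase cells received CellTiter-Fluor reagent; fluorescence intensity was quantified following 30 min at 37C.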

Assay [5] in a line: qHTS assay for small molecule disruptors of the mitochondrial membrane potential - cell viability (AID 720634; calls by dose curve;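 note: human HepG2 liver cancer cells; series mostly up to about 83 µM; nearly all actives have a fitted effect of over 20% in size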). A digest of the protocol: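 ATP-based luminescent viability readout (CellTiter-Glo, 30 min, room temperature) in HepG2 cells multiplexed with the m-MPI membrane potential dye; compound exposure lasted 1 hr at 37 C.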
Assay [6] in a line: qHTS assay to test for compound auto fluorescence at 590 nm (red) in HepG2 cells (AID 720674). The method, boiled down:
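We screened compounds on adherent HepG2 cells, incubating them for an hour at 37 C in 5% CO2 before reading emission at 590 nm under 540 nm excitation; values reflect equivalence to Rose Bengal sodium fluorescence.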

Assay [7] is described as follows: qHTS assay to test for compound auto fluorescence at 535 nm (green) in HepG2 cells (AID 720675).
Assay [8] is described as follows: qHTS assay to test for compound auto fluorescence at 460 nm (blue) in HEK293 cells (AID 720678). Note: potency is the fitted concentration of half-maximal effect. The method, boiled down:
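Measured: blue fluorescence (Ex 405/Em 460 nm) of compound-treated HEK293 cells, incubated overnight at 37C with 5% CO2 and scaled to triamterene equivalents.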

A short description of assay [9]: qHTS assay to test for compound auto fluorescence at 590 nm (red) in HEK293 cells (AID 720679). The method, boiled down:
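Using HEK293 cells at 2,000 per well, the screen added 23 nL of each compound after cell attachment and incubated overnight (37C, 5% CO2). The plate reader then captured red-label fluorescence, Ex/Em 540/590nm.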

Assay [10] in a line: qHTS assay for small molecule disruptors of the mitochondrial membrane potential (AID 720635). A digest of the protocol:
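Mitochondrial membrane potential tracked with Mito-MPS dye, red aggregates (ex 540/em 590 nm) against green monomers (ex 490/em 535 nm). Compound treatment 1 hr at 37C, dye 30 min in HepG2.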
Tags give direction and shape of the fitted curve or compound fluorescence and quenching.

`CN(N=O)C(=O)N[C@@H]1[C@@H](O)[C@H](O)[C@@H](CO)O[C@@H]1O`: the Potency entry in [1], in assay [2], in assay [3], in assay [4], in assay [5] and in assay [6] was “inactive” in each case. The Potency entry in assay [7], in [8] and in assay [9] was “inactive” in each case.
In the case of `Cc1ncc([N+](=O)[O-])n1CCO`, the Potency entry in [1], in [2], in [3], in assay [4], in [6] and in assay [7] was “inactive” throughout. Also, the Potency entry in assay [8] and in assay [9] was “inactive” in each case.
With `Cc1cc(=O)oc2cc(O)ccc12`, the Potency is 61.1 µM (active) and 48.6 µM (active) in assay [1]; 11.2 µM [fluorescent] (active) and 39.8 µM [fluorescent] (active) and 35.5 µM [fluorescent] (active) in assay [8]. Besides, the Potency entry in assay [2], in assay [3], in assay [4], in assay [10], in [6] and in [7] was “inactive” in each case. Further, in assay [9], the Potency result is “inactive”.
On to `CN(C)C(=O)Nc1ccc(Cl)c(Cl)c1`, for which the Potency entry in [1], in [2], in assay [3], in assay [4], in [6] and in assay [7] was “inactive” throughout. The Potency result in assay [8] and in [9] was “inactive” each time.
With `CCCCC1(COC(=O)CCC(=O)O)C(=O)N(c2ccccc2)N(c2ccccc2)C1=O`, the Potency entry in assay [1], in assay [2], in assay [3], in assay [4], in [5] and in assay [6] was “inactive” throughout. Also, the Potency entry in [7], in assay [8] and in assay [9] was “inactive” throughout.
In the case of `CCOc1ccc(NC(C)=O)cc1`, the Potency entry in [1], in assay [2], in assay [3], in assay [4], in assay [5] and in assay [10] was “inactive” each time. Further, the Potency entry in assay [6], in assay [7], in assay [8] and in assay [9] was “inactive” throughout.
As for `COc1ccc(OC(F)(F)F)cc1CN[C@H]1CCCN[C@H]1c1ccccc1`, the Potency entry in assay [1], in assay [2], in assay [3], in assay [4], in assay [5] and in [6] was “inactive” each time. The Potency result in assay [7], in [8] and in assay [9] was “inactive” each time.
As for `Cc1ncc([N+](=O)[O-])n1C`, the Potency result in assay [1], in [2], in assay [3], in assay [4], in assay [10] and in [6] was “inactive” each time. Also, the Potency result in assay [7], in [8] and in assay [9] was “inactive” in each case.
With `NS(=O)(=O)c1cc2c(cc1Cl)NCNS2(=O)=O`, the Potency result in assay [1], in [2], in [3], in [4], in assay [5] and in [10] was “inactive” in each case. The Potency result in assay [6], in [7], in [8] and in [9] was “inactive” in each case.
Take `NC(CO)(CO)CO`: the Potency result in assay [1], in [2], in assay [3], in [4], in [5] and in assay [10] was “inactive” throughout. Also, the Potency result in assay [6], in [7], in [8] and in assay [9] was “inactive” throughout.
Turning to `CCc1nc(N)nc(N)c1-c1ccc(Cl)cc1`, the Potency in assay [1] is 8.41 µM (active); in [3], 10.6 µM (active) and 12.4 µM (active). Besides, the Potency result in assay [2], in assay [4], in assay [5], in assay [6], in [7] and in assay [8] was “inactive” in each case. In assay [9], the Potency result was “inactive”.
With `CN(C)CCOC(C)(c1ccccc1)c1ccccn1` (stereo not given), the Potency result in assay [1], in assay [2], in [3], in assay [4], in [6] and in assay [7] was “inactive” each time. For the same compound, the Potency entry in assay [8] and in [9] was “inactive” each time.
In the case of `CC1(C)O[C@@H]2C[C@H]3[C@@H]4CCC5=CC(=O)C=C[C@]5(C)[C@@]4(F)[C@@H](O)C[C@]3(C)[C@]2(C(=O)CO)O1`, the Potency entry in assay [1], in assay [2], in assay [3], in assay [4], in assay [6] and in assay [7] was “inactive” each time. For the same compound, the Potency result in assay [8] and in assay [9] was “inactive” throughout.
Consider `NC(=O)c1cccnc1`, for which the Potency entry in [1], in assay [2], in assay [3], in [4], in assay [5] and in assay [10] was “inactive” in each case. The Potency entry in assay [6], in assay [7], in [8] and in assay [9] was “inactive” throughout.
In the case of `O=C(O)CC(O)C(=O)O` (stereo not given), the Potency result in [1], in assay [2], in assay [3], in assay [4], in assay [5] and in assay [6] was “inactive” in each case. In addition, the Potency result in assay [7], in [8] and in assay [9] was “inactive” in each case.
Regarding `O=C(O)c1ccccc1`, the Potency result in assay [1], in [2], in [3], in assay [4], in assay [5] and in [6] was “inactive” throughout. Further, the Potency entry in assay [7], in assay [8] and in assay [9] was “inactive” throughout.
In the case of `COc1ccc2c(c1)c(CC(=O)O)c(C)n2C(=O)c1ccc(Cl)cc1`, the Potency entry in [1], in [2], in assay [3], in [4], in assay [6] and in assay [7] was “inactive” each time. Also, the Potency entry in [8] and in [9] was “inactive” each time.
As to `CCCc1cc(=O)[nH]c(=S)[nH]1`, the Potency entry in [1], in [2], in assay [3], in [4], in assay [6] and in [7] was “inactive” each time. Moreover, the Potency result in assay [8] and in [9] was “inactive” throughout.
In the case of `O=c1[nH]cc(F)c(=O)[nH]1`, the Potency in [1] is 4.22 µM (active) and 3.57 µM (active) and 1.57 µM (active); in assay [2] it was 7.5 µM (active) and 10.1 µM (active); in [3] it was 1.06 µM (active) and 991 nM (active). The Potency entry in [4], in assay [5], in [10], in assay [6], in [7] and in assay [8] was “inactive” throughout. The Potency result in assay [9] was “inactive”.
